# From PubChem BioAssay (Tox21)
# Unmarked numbers belong to inactive results. Records with an inconclusive call do not appear. A call without a number means that no potency is given here. Active and inactive are the calls of the source. Unless noted, the call rests on the fitted dose curve; in most records, active means well fitted curve in the direction sought with a large enough effect in the repeat runs; inconclusive means weak or mixed curves; inactive means no such curve, though single readings can be large; an effect the other way counts as inactive or inconclusive.
# How the values were obtained:
# [1] = qHTS assay for small molecule agonists of the p53 signaling pathway (AID 651631; calls by dose curve; further: nearly all actives have a fitted effect of over 15% in size; further: potency means the concentration at half of the fitted maximal effect)
# Method in brief: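 HCT-116 p53RE-bla reporter line, 16 h compound treatment at 37 °C, then fluorescence after 2 h with B/G FRET substrate.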
# [2] = qHTS assay for small molecules that induce genotoxicity in human embryonic kidney cells expressing luciferase-tagged ATAD5 (AID 651632); further: nearly all actives have a fitted effect of over 15% in size
# Method in brief: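 A rise in luciferase signal from ATAD5-tagged HEK293T cells marks genetic stress. Cells were exposed to compounds for 16 hr at 37C, 5% CO2, then luciferase was quantified after a 30 min room-temperature incubation with Amplite.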
# [3] = qHTS assay for small molecule agonists of the p53 signaling pathway - cell viability (AID 651633; calls by dose curve; further: nearly all actives have a fitted effect of over 30% in size; further: potency means the concentration at half of the fitted maximal effect)
# Method in brief: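 Viability counter-read: CellTiter-Glo luminescence (30 min, room temperature) in the same p53RE-bla plates. These plates had been exposed to compounds for 16 h at 37 C.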
# [4] = qHTS assay for small molecules that induce genotoxicity in human embryonic kidney cells expressing luciferase-tagged ATAD5 - cell viability (AID 651634; calls by dose curve; further: nearly all actives have a fitted effect of over 25% in size)
# Method in brief: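 Cytotoxicity counter-readout: after 15.5 hr compound treatment at 37C, live-cell protease activity in ATAD5-luciferase HEK293T cells measured by CellTiter-Fluor fluorescence, 30 min development at 37C.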
# [5] = qHTS assay for small molecule disruptors of the mitochondrial membrane potential (AID 720635); further: potency means the concentration at half of the fitted maximal effect
# Method in brief: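 Mitochondrial membrane potential tracked with Mito-MPS dye, red aggregates (ex 540/em 590 nm) against green monomers (ex 490/em 535 nm). Compound treatment 1 hr at 37C, dye 30 min in HepG2.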
# [6] = qHTS assay to test for compound auto fluorescence at 590 nm (red) in HepG2 cells (AID 720674)
# Method in brief: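 We screened compounds on adherent HepG2 cells, incubating them for an hour at 37 C in 5% CO2 before reading emission at 590 nm under 540 nm excitation; values reflect equivalence to Rose Bengal sodium fluorescence.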
# [7] = qHTS assay to test for compound auto fluorescence at 535 nm (green) in HepG2 cells (AID 720675)
# [8] = qHTS assay to test for compound auto fluorescence at 460 nm (blue) in HEK293 cells (AID 720678)
# Method in brief: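 After cell attachment (4-5 hr, 37C), compounds were pinned onto HEK293 monolayers in 10% dialyzed FBS medium. The blue channel (405/460 nm) was read following overnight culture. Equivalency was calculated against triamterene.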
# [9] = qHTS assay to test for compound auto fluorescence at 590 nm (red) in HEK293 cells (AID 720679)
# Method in brief: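 Plates of HEK293 cells (10% dialyzed FBS) are treated with 23 nL compound or DMSO vehicle after a 4-5 hr attachment period, incubated overnight at 37C, and read for red fluorescence at 540/590nm.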
# [10] = qHTS assay for small molecule disruptors of the mitochondrial membrane potential - cell viability (AID 720634; calls by dose curve; further: nearly all actives have a fitted effect of over 20% in size; further: potency means the concentration at half of the fitted maximal effect)
# Method in brief: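 Cytotoxicity was quantified from ATP content by CellTiter-Glo luminescence in the same wells as the MMP dye read-out. HepG2 (2,000 cells/well) were plated overnight and exposed to compounds for 1 hr at 37 C.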
SMILES,Potency [1],Potency [2],Potency [3],Potency [4],Potency [5],outcome [6],outcome [7],outcome [8],outcome [9],Potency [10]
Cc1ccccc1C(=O)Nc1cccc(OC(C)C)c1,inactive,inactive,inactive,inactive,30.6 µM (active),inactive,inactive,inactive,inactive,
CCCCN=C=O,inactive,inactive,inactive,inactive,,inactive,inactive,inactive,inactive,inactive
COC(=O)c1cncn1C(C)c1ccccc1 (configuration not stated),inactive,inactive,inactive,,,inactive,inactive,inactive,inactive,inactive
BrCCCCBr,inactive,inactive,inactive,inactive,,inactive,inactive,,inactive,inactive
NNC(=O)c1cccnc1,inactive,inactive,inactive,inactive,,inactive,inactive,inactive,inactive,inactive
Cc1ccc2ccccc2c1,inactive,inactive,inactive,,inactive,inactive,inactive,inactive,inactive,inactive
CCOS(C)(=O)=O,inactive,inactive,inactive,inactive,,inactive,inactive,inactive,inactive,inactive
O=C1C(Cl)C(CCl)CN1c1cccc(C(F)(F)F)c1 (configuration not stated),inactive,inactive,inactive,inactive,,inactive,inactive,inactive,inactive,
CCOC(=O)CBr,inactive,inactive,inactive,inactive,,inactive,inactive,inactive,inactive,inactive
CC(C)(CCl)C(=O)Cl,inactive,inactive,inactive,inactive,,inactive,inactive,inactive,inactive,inactive
c1ccoc1,inactive,inactive,inactive,,inactive,inactive,inactive,,inactive,inactive
COc1cc(Cl)c(OC)cc1Cl,inactive,inactive,inactive,inactive,,inactive,inactive,inactive,inactive,inactive
C=CC(=O)NCNC(=O)C=C,inactive,inactive,inactive,inactive,,inactive,inactive,,inactive,
COc1ccc(-c2ccccc2)cc1NNC(=O)OC(C)C,inactive,inactive,inactive,,56.8 µM (active),inactive,inactive,inactive,inactive,inactive
CCCCc1c(C)nc(NCC)nc1OS(=O)(=O)N(C)C,inactive,inactive,inactive,inactive,21.7 µM (active),inactive,inactive,inactive,inactive,
CC(Cl)C(C)Cl (configuration not stated),inactive,inactive,inactive,inactive,,inactive,inactive,inactive,inactive,inactive
CCOP(=O)(OCC)O/C(=C/Cl)c1ccc(Cl)cc1Cl,inactive,inactive,inactive,inactive,,inactive,inactive,inactive,inactive,inactive
CCOP(=O)(OCC)Oc1ccc([N+](=O)[O-])cc1,,inactive,inactive,inactive,inactive,inactive,inactive,inactive,inactive,inactive
Nc1nc(N)nc(N)n1,inactive,inactive,,inactive,inactive,inactive,inactive,,inactive,inactive
O=C(CBr)OCc1ccccc1,inactive,inactive,inactive,,,inactive,inactive,inactive,inactive,inactive
CC(C)=CCOc1c2occc2cc2ccc(=O)oc12,inactive,inactive,,inactive,inactive,inactive,inactive,inactive,inactive,inactive
CCC(Br)(CC)C(=O)NC(N)=O,inactive,,,inactive,inactive,inactive,inactive,inactive,inactive,inactive
CCCCCC[N+](=O)[O-],inactive,,inactive,,,inactive,inactive,inactive,inactive,inactive
CNC(C)Cc1ccccc1OC (configuration not stated),inactive,inactive,,,inactive,inactive,inactive,inactive,inactive,inactive
CC1(C)[C@H](C=C(Cl)Cl)[C@@H]1C(=O)O[C@@H](C#N)c1cccc(Oc2ccccc2)c1,inactive,inactive,,inactive,,inactive,inactive,inactive,inactive,
CN(C)c1ccc(N(C)C)cc1,inactive,inactive,inactive,,inactive,inactive,inactive,inactive,inactive,
Cc1ccc(-c2c(Cl)nc(C#N)n2S(=O)(=O)N(C)C)cc1,15.3 µM (active),inactive,,inactive,1.09 µM (active),inactive,inactive,inactive,inactive,
NCCCNCCCN,inactive,,,inactive,,inactive,inactive,inactive,inactive,inactive
O=S1(=O)OC(c2cc(Br)c(O)c(Br)c2)(c2cc(Br)c(O)c(Br)c2)c2ccccc21,inactive,inactive,44.5 µM (active),,,inactive,inactive,inactive,inactive,28.1 µM (active)
